VACV mCherry inh – inhibitors of vaccinia virus infection (mCherry reporter signal); Vaccinia virus mCherry reporter infection, fluorescence; Potency, µM (titrated, usually from 36.5 µM), inactives show at the top dose activity change, negative = inhibition, usual class: inhibitors; hit rate 0.63% among 310,000; AID 720579; calls by dose curve; tested in A549 cells; note: nearly all actives have a fitted effect of over 35% in size
Sm TGR block – S. mansoni TGR enzyme inhibition. purified TGR, DTNB reduction, TNB absorbance 405 nm. Potency, µM (titrated, usually from 114 µM), for the others: top-dose activity change, negative = inhibition, usual class: inhibitors. hit rate 3% among 360,000. AID 485364; active = well fitted inhibition curve with a large enough effect; inconclusive = small, poorly fitted or top-dose-only effect; inactive = no such curve, though single readings can be large or run the other way; note: nearly all actives have a fitted effect of over 60% in size
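First, TGR (20 nM dispensed) and NADPH were mixed with compound. Second, a 15 min room-temperature incubation followed. Third, further NADPH and then DTNB were added to start the reaction. Finally, TNB absorbance was monitored kinetically.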
Marburg entry inh – inhibitors of Marburg virus binding or cell entry. Marburg virus pseudotyped entry inhibition, cell reporter. Potency, µM (series often up to 37.8 µM), for inactives: top-dose activity change, negative = inhibition, most hits filed as inhibitors. hit rate 1.8% among 300,000. AID 540276; calls by dose curve; tested in HEK293 cells
Lassa entry inh – inhibitors of Lassa virus binding or cell entry; Lassa virus pseudotype entry inhibition, cell reporter; Potency, µM (series often up to 37.9 µM), inactives show top-dose activity change, negative = inhibition, usual class: inhibitors; hit rate 1.2% among 300,000; calls by dose curve; tested in HEK293 cells; note: nearly all actives have a fitted effect of over 50% in size
VACV Venus inh – vaccinia inhibition (Venus reporter); Potency, µM (top dose mostly 36.5 µM), for inactives: at the highest dose activity change, negative = inhibition, usual class: inhibitors; hit rate 0.46% among 330,000; Vaccinia virus Venus reporter expression, fluorescence; calls by dose curve; tested in A549 cells; note: nearly all actives have a fitted effect of over 30% in size
FMDV inh – foot and mouth disease virus antiviral activity; FMDV antiviral cell-based qHTS; hit rate 1.2% among 410,000; Potency, µM (series often up to 57.9 µM), for the others: top-dose activity change, negative = inhibition, hits mostly inhibitors; calls by dose curve; tested in HEK293T cells; note: read-out not given here; nearly all actives have a fitted effect of over 45% in size
Active calls of the source: *; i = inactive; ? = inconclusive; . = not tested or not shown; ! = not active in a repeat; [ ] = dose if it differs, or a comment. Shown are actives, neighbours in structure and some others; about 5.4% of the full set was active somewhere. % is set by controls: 0 for no effect and ±100 for the full control effect; potency is the fitted concentration of half-maximal effect.

SMILES	VACV mCherry inh	Sm TGR block	Marburg entry inh	Lassa entry inh	VACV Venus inh	FMDV inh
Oc1ccc(N=C/C=C/c2cccc(Br)c2)cc1-c1nc2ccccc2s1	2%	40µM*	?	?	-6%	2%
COc1cc(C2C(C#N)=C(N)N(Nc3ccccc3)C3=C2C(=O)CC(C)(C)C3)ccc1OCc1cccc(F)c1 (stereo unspecified)	.	5%	1.8µM*	?	?	-27%
CC(=O)Nc1c2c(nn1-c1ccccc1C)CS(=O)C2 (stereo unspecified)	.	50µM*	.	.	.	-13%
OCC1OC(n2cnc3c(Cl)ncnc32)C(O)C1O (stereo unspecified)	-24%	.	.	.	13%	-11%
CC12C=C(C=Cc3ccc(C(F)(F)F)cc3)C(C)(C1)C(c1ccc(C(F)(F)F)cc1)CC2=O (stereo unspecified)	.	.	6%[14.2 µM]	.	.	.
CCCCN(Cc1ccccc1)C(=O)c1oc(=O)c2ccccc2c1-c1ccc(C)cc1	-13%	-6%	?	-11%[46.1 µM]	-23%	0%
CCOC(=O)c1ccc2c(c1)sc1nc(-c3ccc(OCC)cc3)cn12	-2%	9%	?	.	-17%	-3%
CC1CCN(C(=O)CN(Cc2ccc(F)cc2)S(C)(=O)=O)CC1	i	0%	-2%[46.1 µM]	15%[46.1 µM]	5%	-3%
Cc1nc(-c2ccc(F)cc2)c(CC(=O)Nc2ccc(C)c(S(=O)(=O)N3CCOCC3)c2)s1	i	1%	5µM*	?	-5%	?
Cc1ccc(C(=O)NC(=S)Nc2ccc(S(=O)(=O)N3CCN(C)CC3)cc2)cc1	-17%	28µM*	?	-15%	-17%	-4%
CC(=O)Nc1ccc(Oc2ccc([N+](=O)[O-])cc2Cl)cc1	-8%	2%	?	-5%	-4%	?
OCCN(CCO)c1ccc2ccccc2c1	-20%	34%	5%[46.1 µM]	13%[46.1 µM]	3%	-6%
CCOc1cc(CNc2ccc(N3CCCC3)cc2)cc(Cl)c1OC	-14%	25µM*	-20%	?	-16%	-11%
CCC(CC)C(=O)c1c[nH]c(C(=O)NCc2ccccc2OC)c1	.	9%	.	.	.	40µM*
CNC(=O)c1nnsc1S(=O)c1ccc(Cl)cc1 (stereo unspecified)	-28%	0.32µM*	?	?	-21%	?
Cc1ccc(C)c(SCC(=O)Nc2ccc(C)c(S(=O)(=O)N3CCOCC3)c2)c1	.	45µM*	.	.	.	?
CCN(c1ccccc1)S(=O)(=O)c1ccc(Cl)c(NC(=O)COC(=O)c2ccc(O)cc2)c1	-25%	-4%	-12%	?	-14%	?
O=C(CSCc1cccc(CSCC(=O)Nc2ccc3ccccc3c2)n1)Nc1ccc2ccccc2c1	11µM*	-5%	?	-25%	11µM*	-27%
Cc1ccc(C2=NO[C@@](CC(=O)O)(C(=O)Nc3ccc4c(c3)OCCO4)C2)cc1	-3%	14µM*	?	26%[46.1 µM]	-6%	7%
COc1ccc(NC(=O)C2CCCN(S(=O)(=O)c3cccs3)C2)cc1 (stereo unspecified)	-4%	-1%	-14%[46.1 µM]	12%[46.1 µM]	3%	-27%
COc1ccc(-n2nc(C(=O)Nc3ccc(C)cn3)c3c4ccccc4n(C)c3c2=O)cc1	6%	1%	-2%[46.1 µM]	?	6%	-12%
c1ccc(Nc2ccccc2Nc2ccccn2)nc1	.	-6%	?	29%	.	-15%
O=C(Nc1ccc(-c2nc3cc(NC(=O)c4cccs4)ccc3o2)cc1)c1cccs1	.	-4%	8.2µM*	15µM*	.	4%
COc1ccc(C(CC(=O)Nc2ccc(C)cn2)N2Cc3ccccc3C2=O)cc1OC (stereo unspecified)	-10%	4%	.	12%[46.1 µM]	-4%	0%
Cc1ccc(C)c(NC(=S)N2CCN(c3ccccn3)CC2)c1	.	-20%	.	.	.	3%
SMILES	VACV mCherry inh	Sm TGR block	Marburg entry inh	Lassa entry inh	VACV Venus inh	FMDV inh
O=C(CC(Nc1ccccc1)C(=O)O)c1ccccc1 (stereo unspecified)	-12%	2.2µM*	-6%	?	-9%	19%
COCCn1c(=NC(=O)CCS(=O)(=O)c2ccccc2)sc2cc(C)ccc21	-11%	35µM*	-34%	-27%	-6%	0%
CC(=O)c1cc2c(cc1NC(=O)c1cnn(-c3ccc(C)cc3)c1-n1cccc1)OCO2	-14%	-7%	.	3%[46.1 µM]	-12%	-11%
CC1CN(S(=O)(=O)c2cc(C(=O)NCCCN3CCCC3=O)ccc2Cl)CC(C)O1 (stereo unspecified)	-15%	.	2.2µM*	2%	-11%	?
CC1CN(c2ccc([N+](=O)[O-])c(NCCOc3ccccc3)c2)CCN1 (stereo unspecified)	?	-2%	?	26%[46.1 µM]	11µM*	7%
Cc1nn(-c2ccccc2)c(C)c1/C=N/NC(=O)c1cccs1	i	-20%	11µM*	3.2µM*	?	21%
CN1CCN(C=Nc2nc3ccccc3nc2N2CCCC2)CC1	-14%	32µM*	8%[46.1 µM]	5%	-1%	-8%
CN(C)CCCC1(c2ccc(F)cc2)OCc2cc(C#N)ccc21 (stereo unspecified)	i	0%	16µM*!	?	-18%	-16%
O=C(c1c[nH]cc1-c1ccccc1)c1cccc2ccccc12	.	4%	12µM*	-16%	.	-21%
COc1ccc(-c2ccc(NS(=O)(=O)c3ccc(OC)c(OC)c3)cc2)nn1	i	7%	.	-14%[46.1 µM]	-6%	24%
Cc1ccc(C2CC(=O)N3CN(Cc4ccco4)CSC3=C2C#N)cc1 (stereo unspecified)	.	0%	1%	?	.	11%
C=CCn1c(O)c(N=NC(=O)CNC(=O)/C=C/c2ccco2)c2ccccc21	-8%	18µM*	-2%	-9%	6%	.
Cc1ccc(S(=O)(=O)N2CCc3cc(C(=O)Nc4c(C)cccc4C(C)C)ccc32)cc1	-7%	4%	?	-12%[46.1 µM]	-7%	-17%
COCC=CC1=CC2=CC(=O)C(C)(OC(=O)c3cnc4ccccc4n3)C(=O)C2=CN1CC1CC1 (stereo unspecified)	.	.	58%[14.2 µM]	.	.	.
Cc1ccc(Nc2sc(C(=O)c3ccccc3)c(N)c2S(=O)(=O)c2ccccc2)c(C)c1	-17%	?	?	?	-17%	-23%
O=c1ccc2c(o1)/C(=C/C=C(Cl)Cl)CCC2	10µM*	22µM*	-6%	-3%	?	-27%
CN(C)c1ccc(N=Cc2ccco2)cc1	i	32µM*	-21%	-3%	-9%	-17%
COc1ccc(/C=C/C(=O)NCC2COc3ccccc3O2)c(OC)c1 (stereo unspecified)	-11%	10%	12%[46.1 µM]	14%	-3%	49%
COc1ccc(NC(=O)Cn2nnc(-c3ccccc3NC(=O)c3ccco3)n2)cc1	.	23%[11.4 µM]	11µM*	?	?	-43%
COc1cc(/C=C2/CCc3ccccc3C2=O)cc(OC)c1OC	?	-1%	11µM*	?	?	?
CCOc1ccccc1NC(=O)CCc1c(C)nc2c(c(C)nn2-c2ccccc2)c1C	-11%	5%	5%[46.1 µM]	4%[46.1 µM]	-5%	?
CS(=O)(=O)N1CCc2cc(-c3csc(NC(=O)Cc4cccs4)n3)ccc21	?	0%	?	13µM*	?	13µM*

Screens (PubChem)
